Laboratory results: PubChem BioAssay (NCI)
This is part of a sample that, as a whole, favours compounds with a hit. Of some 83,000 tested, about 20% had one in any assay.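 Growth was measured after 48 h exposure to one concentration of compound in 96-well plates. Values under 10 count as active.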 Calls of active or inactive are those of the source.

Assays:
Assay in all cases: NCI-60 one-dose screen, 48 h (100 = growth as untreated, 0 = no growth, -100 = all killed)
Details in all cases: 10 µM unless noted
[1] = tested on: SR leukemia
[2] = tested on: RPMI-8226 leukemia
[3] = tested on: OVCAR-8 ovarian
[4] = tested on: OVCAR-5 ovarian
[5] = tested on: OVCAR-4 ovarian
[6] = tested on: SK-OV-3 ovarian
[7] = tested on: IGROV1 ovarian
[8] = tested on: OVCAR-3 ovarian
[9] = tested on: HS 578T breast
[10] = tested on: NCI/ADR-RES ovarian
[11] = tested on: T-47D breast
[12] = tested on: BT-549 breast
[13] = tested on: MDA-MB-435 melanoma
[14] = tested on: SW-620 colon
[15] = tested on: MCF7 breast
[16] = tested on: HCT-116 colon
[17] = tested on: HCC-2998 colon
[18] = tested on: KM12 colon

Measured: growth

Cn1ccnc1C(=O)/C=C/c1ccc(C(=O)Nc2ccc(Cl)cc2)cc1
inactive: [3] 14.3% | [4] 12.6% | [5] 18.1% | [6] 42.2% | [9] 18.4% | [13] 23.8% | [15] 12.6%
active: [1] -8.67% | [2] -8.46% | [7] -22.4% | [8] -12.8% | [10] 5.79% | [11] 9.37% | [12] -7.95% | [14] -46.8% | [16] -49% | [17] -10.1% | [18] -49.8%

COC(=O)c1c(C)nc(C)c2c1C(=O)C(Br)=C(NCc1ccccc1)C2=O
active: [3] 4.6% | [5] -57.3% | [8] -12.7% | [10] 3.37% | [13] -76.5% | [15] -30.2% | [16] 1.86%
inactive: [1] 27% | [2] 41.1% | [4] 61.5% | [6] 109% | [7] 18% | [9] 76% | [11] 13.7% | [12] 50.9% | [14] 16.7% | [17] 21.8% | [18] 37.1%

CC/C=C\C[C@H](O)C/C=C1/C(=O)C=C[C@@H]1C/C=C\CCCC(=O)N(C)C
active: [1] 6.2% | [2] 4.43% | [3] 2.8% | [8] 8.73% | [12] -34.8% | [13] -18.1% | [14] -42.4% | [15] 7.79% | [16] -63.4% | [17] -90.7% | [18] -51.3%
inactive: [4] 19.2% | [5] 43.9% | [6] 21.8% | [7] 11.5% | [9] 16.4% | [10] 16.7% | [11] 10.7%

CCCCn1c(=O)[nH]c(N)c([C@@H]2c3c([nH]c(=O)n(CCCC)c3=O)Oc3ccc4ccccc4c32)c1=O
inactive: [2] 77.8% | [4] 92.3% | [5] 86.2% | [6] 85% | [9] 103% | [11] 81.1% | [12] 46.9% | [15] 46% | [17] 83.3%
active: [1] 9.35% | [3] 7.15% | [7] 1.79% | [8] -92.1% | [10] 9.83% | [13] 5.95% | [14] -67.9% | [16] -26.3% | [18] -44.1%

O=C1Nc2ccc(C(=O)O)cc2/C1=N/c1nnc(Sc2ccccc2)s1
inactive: [1] 87.8% | [2] 99.1% | [3] 98.8% | [4] 113% | [5] 111% | [6] 109% | [7] 99.7% | [8] 105% | [9] 96.8% | [10] 110% | [11] 103% | [12] 123% | [13] 102% | [14] 103% | [15] 101% | [16] 104% | [17] 112% | [18] 99.9%

COc1cc2ncnc(Nc3ccc(S(=O)(=O)Nc4cc(C)on4)cc3)c2cc1OCCCN1CCN(c2ccc(F)cc2)CC1
inactive: [1] 107% | [2] 114% | [3] 103% | [4] 102% | [5] 116% | [6] 93% | [7] 107% | [8] 87.6% | [9] 90.7% | [10] 107% | [11] 89.6% | [12] 119% | [13] 105% | [14] 100% | [15] 96.8% | [16] 108% | [17] 115% | [18] 107%

CCOC(=O)C(=O)C(C(=O)OCC)c1ccccc1 (stereo not drawn)
inactive: [1] 94.7% | [2] 94.3% | [3] 120% | [4] 106% | [5] 106% | [6] 110% | [7] 122% | [8] 120% | [9] 94.2% | [10] 109% | [11] 100% | [12] 97.3% | [13] 101% | [14] 103% | [15] 101% | [16] 96.2% | [17] 114% | [18] 107%

CN(C)c1ccc(-c2c(C#N)c(N)nn2C(=O)c2ccc(NC(=O)c3ccccn3)cc2)cc1
inactive: [1] 98.6% | [2] 95.5% | [3] 98.3% | [4] 95.7% | [5] 105% | [6] 108% | [7] 79.1% | [8] 102% | [9] 93.9% | [10] 96.4% | [11] 101% | [12] 97.8% | [13] 98.2% | [14] 92.8% | [15] 92.5% | [16] 90.8% | [17] 95.2% | [18] 88%

O=C1c2c(c3c4ccccc4[nH]c3c3ccc4ccccc4c23)C(=O)N1CCN1CCNCC1
active: [1] -13.3% | [2] -35% | [8] -47.5% | [14] -54.9% | [16] -81.3%
inactive: [3] 34.5% | [4] 99.5% | [5] 12.9% | [6] 107% | [7] 58.1% | [9] 94.7% | [10] 25.9% | [11] 55.8% | [12] 93.5% | [13] 80.9% | [15] 23% | [17] 73.7% | [18] 36.3%

COc1ccc(C(=O)C/C(=C\c2ccc(Cl)cc2)C(=O)NCc2ccccc2)cc1
inactive: [1] 60.3% | [2] 75.7% | [3] 82.3% | [4] 99.5% | [5] 105% | [6] 79.3% | [7] 86.3% | [8] 100% | [9] 86.4% | [10] 89.1% | [11] 65.3% | [12] 110% | [13] 68.8% | [14] 98.2% | [15] 86.1% | [16] 82.5% | [17] 93.1% | [18] 99.7%

Ic1ccc(OCCCCn2ccnc2)cc1
inactive: [1] 45.1% | [2] 73.5% | [3] 95.5% | [4] 64.4% | [5] 44.7% | [6] 80.9% | [7] 71.9% | [8] 39.2% | [9] 90.2% | [10] 90.7% | [11] 77.6% | [12] 88.4% | [13] 73% | [14] 58.1% | [15] 89.7% | [16] 65.9% | [17] 68.1% | [18] 97.6%

COc1cc(/C=C2/C=C(c3ccccc3)N(CCc3ccc(S(N)(=O)=O)cc3)C2=O)cc(OC)c1OC
inactive: [1] 82.4% | [2] 66.8% | [3] 91.6% | [4] 118% | [5] 101% | [6] 103% | [7] 101% | [8] 110% | [9] 98.2% | [10] 99.6% | [11] 83.5% | [12] 94.4% | [13] 106% | [14] 102% | [15] 87.8% | [16] 84.7% | [17] 105% | [18] 105%

COc1ccc(OC)c(/C=N/Nc2ncnc3c2c(C)nn3C)c1
inactive: [1] 81.4% | [2] 100% | [3] 109% | [4] 93.2% | [5] 118% | [6] 102% | [7] 102% | [8] 107% | [9] 88% | [10] 101% | [11] 84.6% | [12] 101% | [13] 105% | [14] 107% | [15] 85.2% | [16] 109% | [17] 102% | [18] 103%

Cc1cc(=O)oc2cc(OCc3nn4c(Nc5nc6ccccc6s5)c(-c5ccccc5)nc4s3)ccc12
inactive: [1] 94.7% | [2] 82.6% | [3] 80.4% | [4] 97.5% | [5] 61.4% | [6] 92% | [7] 89.2% | [8] 95.3% | [9] 78.1% | [10] 84.6% | [11] 88.1% | [12] 92.6% | [13] 88.8% | [14] 85.3% | [15] 84.1% | [16] 85.4% | [17] 98.5% | [18] 89.6%

O=C1NC(=O)C(Cc2ccc(OCc3ccc(-c4ccc(Cl)cc4Cl)cc3)cc2)S1 (stereo not drawn)
inactive: [1] 29.3% | [2] 38.5% | [3] 42.6% | [4] 80.6% | [5] 47.4% | [6] 61.8% | [7] 52.2% | [8] 65.7% | [9] 65.1% | [10] 22.7% | [11] 16.1% | [12] 37.9% | [13] 24.5% | [14] 67.9% | [15] 28.5% | [16] 38.6% | [17] 60.8% | [18] 47.7%

C=CCn1c(SCC(=O)Nc2ccc(C(=O)/C=C/c3ccc(Cl)cc3)cc2)nnc1-c1ccc(Br)cc1
active: [2] -28.1% | [16] -80.4%
inactive: [1] 70.7% | [3] 57.6% | [4] 98% | [5] 57.6% | [6] 138% | [7] 87.2% | [8] 85.5% | [9] 71.9% | [10] 74.7% | [11] 88.9% | [12] 87.4% | [13] 26.9% | [14] 82.5% | [15] 13.4% | [17] 93.8% | [18] 69.9%
